Compound activity from PubChem BioAssay.
Compounds with a hit are over-represented: about 1.4% of the library has one in this group of screens.
A3G deaminase – APOBEC3G (human) deaminase inhibition. Q9HC16. 0.28% of 330,000 active. recombinant A3G, ssDNA deamination FAM/TAMRA fluorescence. AID 493012. inhibition, % at 20 µM;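 active means inhibition of at least 40% at 20 µM, with no more than 30% in the related APOBEC3A deaminase screen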;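 further: plate controls were DMSO wells with A3G for no effect and wells lacking A3G enzyme for full effect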
Target sequence (Q9HC16 whole entry, looked up): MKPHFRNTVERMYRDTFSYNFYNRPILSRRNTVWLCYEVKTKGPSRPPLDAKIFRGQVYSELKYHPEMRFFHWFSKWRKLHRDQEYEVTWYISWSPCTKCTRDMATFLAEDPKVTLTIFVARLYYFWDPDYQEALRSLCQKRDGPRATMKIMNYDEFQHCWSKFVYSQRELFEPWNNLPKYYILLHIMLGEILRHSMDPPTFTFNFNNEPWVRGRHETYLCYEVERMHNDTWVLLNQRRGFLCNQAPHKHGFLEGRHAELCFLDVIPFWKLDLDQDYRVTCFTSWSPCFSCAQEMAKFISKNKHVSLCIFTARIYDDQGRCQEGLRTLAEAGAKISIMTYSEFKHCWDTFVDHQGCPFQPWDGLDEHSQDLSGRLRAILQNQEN
FAS-TE inh – blocks the thioesterase domain of human fatty acid synthase; P49327; recombinant FAS-TE, OMFH fluorogenic substrate, fluorescence endpoint; inhibition, % at 15 µM; 0.67% of 360,000 active; AID 602261;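 active means compounds whose normalised, plate-corrected inhibition of enzyme fluorescence in the single-dose primary screen is 50% or more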;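 further: 0% = DMSO with enzyme and 100% = substrate without enzyme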
NPR1 activator – GC-A (human) enzyme activation. 0.14% of 370,000 active. HEK293 GC-A cells, cGMP TR-FRET, EC30 ANP; 0% at EC30 ANP, 100% saturating ANP. activation, % at 10 µM; in the data active means activation above about 40%
GC-B act – GC-B (human) receptor activation; P20594; 0.11% of 370,000 active; HEK293-GC-B cells, CNP EC30, cGMP TR-FRET; 0% at EC30 CNP, 100% saturating CNP; activation, % at 10 µM;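 active means activation at 10 µM reaching about 35% in either raw or pattern-adjusted values, limit read from the data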
APOBEC3A inh – human APOBEC3A DNA deaminase inhibition; AID 493011; 0.41% of 330,000 active; recombinant A3A, FAM/TAMRA ssDNA deamination fluorescence; inhibition, % at 20 µM;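 active means at least 40% inhibition at 20 µM here, with at most 30% in a related deaminase screen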;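 further: plate controls were A3A with DMSO for no effect and wells lacking A3A enzyme for full effect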
Target sequence (P31941 whole entry, looked up): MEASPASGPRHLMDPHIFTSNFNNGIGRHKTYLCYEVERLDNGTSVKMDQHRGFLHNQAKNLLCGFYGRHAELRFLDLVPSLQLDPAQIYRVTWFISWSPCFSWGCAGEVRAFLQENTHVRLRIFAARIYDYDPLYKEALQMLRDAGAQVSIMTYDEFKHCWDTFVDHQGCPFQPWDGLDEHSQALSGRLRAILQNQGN
FAS-TE inh conf – FAS thioesterase (human) inhibition, confirmation | shares compounds with FAS-TE inh | recombinant FAS-TE, OMFH fluorogenic substrate, fluorescence | inhibition, % at 15 µM | 45% of 2,300 active | AID 624325;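 active means compounds inhibiting the enzyme by at least 50% at 15 µM in any one of the replicates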;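 further: 0% = enzyme with DMSO only and 100% = wells lacking enzyme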
Numbers without * were called inactive; / = no result given.

SMILES	A3G deaminase	FAS-TE inh	NPR1 activator	GC-B act	APOBEC3A inh	FAS-TE inh conf
C[C@@H]1ON(C)[C@H]2C[C@H]3c4cc(-c5ccc(F)cc5)ccc4CCN3C[C@@H]12	/	/	3	3	/	/
CCOc1ccc(S(=O)(=O)N(C(=O)c2ccco2)c2cc3sc(=O)oc3c3ccccc23)cc1	26	51*	-2	-4	-3	32
S=c1[nH]c(-c2ccccc2)cn1/N=C/c1ccc(Br)cc1	-7	13	10	-5	-2	/
NC(=O)c1c(N)[nH]c(C(=O)c2ccccc2)c1-c1ccccc1Cl	/	/	-4	2	/	/
COc1ccc(S(=O)(=O)N2CCCCCC2)cc1NC(=O)c1ccccc1	-8	2	0	-4	-3	/
O=C(O)c1ccc(N/N=C/c2cc3ccccc3nc2Cl)cc1	-5	5	-2	2	0	/
O=C(/C=C/c1ccccc1)N/C(=C/c1ccccc1)C(=O)Nc1cccc(C(=O)O)c1	6	-3	-1	-4	6	/
CC(Cc1ccccc1)NC(=O)c1cc([N+](=O)[O-])ccc1Cl (stereo not drawn)	6	58*	-4	-4	3	70*
CCCCCCCCNS(=O)(=O)/C=C/c1ccccc1CNC(=O)OC(C)(C)C	/	/	-2	-4	/	/
Cc1nn(Cc2ccc([N+](=O)[O-])cc2)c(=O)n1N(C)c1ncc(C(F)(F)F)cc1Cl	-6	79*	2	-4	5	65*
CN(C)CCN(Cc1ccc(Cl)cc1)c1ccccn1	-6	0	-21	-17	1	/
C=CCN1c2ccccc2[C@]23C[C@@H](C(=O)OC)N(C(=O)NC4CCCC4)C2=NC(C(=O)OC)=C(C(=O)OC)[C@H]13	-9	75*	-2	3	-4	0
CCn1c(SCc2ccc(C(C)(C)C)cc2)nnc1-c1ccc(C(C)(C)C)cc1	/	/	0	3	/	/
O=C(Nc1ccc(Nc2ccccc2)cc1)c1ccc(Cl)c([N+](=O)[O-])c1	-4	36	0	-5	-1	/
O=C(Nc1ccc(C(F)(F)F)cc1)OC1CCC12CCC(c1ccccc1)CC2 (stereo not drawn)	/	/	10	-5	/	/
COC(=O)[C@]12C[C@H](CC(=O)NCc3ccccc3)C(=O)N(Cc3ccccc3)C1=C[C@H](C(C)(C)C)O[C@@H]2C	/	/	-12	-9	/	/
Cc1ccc(S(=O)(=O)N2CCN(C(=O)c3cccn3C)CC2)cc1	/	/	-2	1	/	/
COc1ccc(CCn2c(=N)c(S(=O)(=O)c3ccc(C)cc3)cc3c(=O)n4ccccc4nc32)cc1	-8	59*	-2	-2	-3	-42
Cc1ccc(S(=O)(=O)/N=C(/Sc2ccccc2C(=O)O)c2ccccc2)cc1	-2	16	2	1	2	/
N#CC1(NC(=O)COc2cc(F)ccc2[N+](=O)[O-])CCCCC1	-5	-7	1	-1	-1	/
COc1ccc(-c2csc3nc(-c4ccccc4F)oc(=O)c23)cc1	-8	62*	5	-2	-2	51*
COc1ccc(C(=O)OCC(=O)NCc2ccc3c(c2)OCO3)cc1[N+](=O)[O-]	-4	50*	0	-2	1	1
CC(C)Cn1c(N)c(C(=O)COC(=O)c2cc3ccccc3cc2O)c(=O)n(C)c1=O	-2	82*	1	5	-3	2
O=c1cc2c(nn1Cc1cccc([N+](=O)[O-])c1)-c1ccccc1CC2	-16	71*	-4	6	-2	24
C=C1CC(COc2ccc3c(C)c(Cl)c(=O)oc3c2)(c2ccccc2)OC1=O (stereo not drawn)	/	53*	20	5	/	46*
SMILES	A3G deaminase	FAS-TE inh	NPR1 activator	GC-B act	APOBEC3A inh	FAS-TE inh conf
O=C1/C(=C/c2ccccc2Cl)SC(=S)N1CCCC(=O)N(CCO)c1ccccc1	-8	56*	-15	-12	-10	40*
CC(=O)O[C@H]1C(=O)[C@@]2(C)C([C@H](OC(=O)c3ccccc3)[C@]3(O)C[C@H](OC(=O)[C@H](O)[C@@H](NC(=O)c4ccccc4)c4ccccc4)C(C)=C1C3(C)C)[C@]1(OC(C)=O)CO[C@@H]1C[C@H]2O (stereo partly drawn)	-1	52*	1	3	-1	19
O=C(NC(C(=O)N/N=C/c1cc([N+](=O)[O-])ccc1O)c1n[nH]c(=O)c2ccccc12)c1ccccc1 (stereo not drawn)	-6	67*	-3	3	-4	78*
COc1cc2ncc(S(=O)(=O)c3ccccc3)c(N3CCC4(CC3)OCCO4)c2cc1OC	-7	82*	5	0	-1	82*
O=C(C1=NN(c2ccccc2)C2C(=O)N(c3ccccc3Cl)C(=O)C12)c1ccccc1 (stereo not drawn)	/	52*	9	1	/	-17
COc1ccc(NC(=O)CN(C)C(=O)c2cc(-c3cccs3)nn2-c2ccccc2)cc1	-4	7	-5	-2	3	/
CC[C@@]1(O)C(=O)OCc2c1cc1n(c2=O)Cc2cc3c(N)cccc3nc2-1	22	-14	-6	-2	12	/
CCN(CC)C(=O)C1CCCN(c2ccc([N+](=O)[O-])cc2/C=N/NC(=O)c2cccc([N+](=O)[O-])c2)C1 (stereo not drawn)	-2	77*	0	0	-1	26
O=C(O[C@H]1CC[C@@]23CCCN2C(=O)CCC[C@H]3C1)N1CCCC1	/	/	2	-2	/	/
O=C(CCCN1C(=O)/C(=C/c2ccccc2Cl)SC1=S)Nc1ccccn1	-8	34	-3	1	-6	/
COc1ccccc1NS(=O)(=O)c1cc(NC(=O)c2ccc3ccccc3n2)ccc1Cl	-5	65*	0	0	-4	24
O=C1OCCN1c1c(-c2ccccc2)c(-c2cccs2)nc2c(-c3ccccc3)cccc12	-12	52*	/	/	-5	28
O=C(OCc1cn(Cc2ccc(Cl)cc2)nn1)N1CCOCC1	/	/	0	-2	/	/
COc1ccc(-c2cc(=O)oc3c(C)c(OCc4nn[nH]n4)ccc23)cc1	-5	62*	4	3	-2	69*
O=C(OCc1c(F)cccc1Cl)c1cc([N+](=O)[O-])ccc1N1CCOCC1	-8	37	-1	3	-6	/
CCOC(=O)[C@]12CCCC=C1N(Cc1ccc(OC)cc1)C(=O)[C@@H]2CC(=O)N1CCN(C(=O)c2ccco2)CC1	/	/	3	2	/	/
